Laboratory results from PubChem BioAssay (Tox21).
Records with an inconclusive call do not appear. The source made the active and inactive calls. The call rests on the fitted dose curve.

What was measured:
[1] = biological target: Acetylcholinesterase (Homo sapiens) (UniProt P22303); experiment: Acetylcholinesterase (AChE) small molecule antagonists: colormetric cell-based qHTS assay (AID 1347395); settings: SH-SY5Y cells AChE activity, colorimetric (Ellman); series mostly up to 115 µM; further: nearly all actives have a fitted effect of over 30% in size
Sequence of Acetylcholinesterase (Homo sapiens) (P22303 whole entry, looked up): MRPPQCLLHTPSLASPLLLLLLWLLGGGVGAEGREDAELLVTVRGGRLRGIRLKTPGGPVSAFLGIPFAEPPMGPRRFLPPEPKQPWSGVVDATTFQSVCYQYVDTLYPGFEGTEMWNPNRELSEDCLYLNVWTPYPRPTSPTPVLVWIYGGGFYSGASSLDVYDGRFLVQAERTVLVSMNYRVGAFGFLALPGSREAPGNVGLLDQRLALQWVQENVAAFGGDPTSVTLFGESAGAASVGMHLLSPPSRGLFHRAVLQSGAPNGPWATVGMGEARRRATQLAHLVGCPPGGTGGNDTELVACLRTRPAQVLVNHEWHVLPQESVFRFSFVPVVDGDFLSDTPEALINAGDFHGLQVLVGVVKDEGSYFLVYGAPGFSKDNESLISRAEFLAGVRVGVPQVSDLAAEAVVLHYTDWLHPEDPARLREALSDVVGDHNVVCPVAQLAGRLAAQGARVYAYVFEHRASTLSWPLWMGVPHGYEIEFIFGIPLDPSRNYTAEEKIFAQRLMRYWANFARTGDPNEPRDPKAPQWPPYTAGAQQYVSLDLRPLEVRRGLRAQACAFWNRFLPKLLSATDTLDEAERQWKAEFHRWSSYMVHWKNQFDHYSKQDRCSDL
Summary of the method: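 Quantitative HTS in attached SH-SY5Y cells: 30 min compound exposure, then 90 min with acetylthiocholine and DTNB at 37 C; colour from thiocholine reports AChE activity.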

[2] = biological target: Acetylcholinesterase (Homo sapiens) (UniProt P22303); experiment: Acetylcholinesterase (AChE) small molecule antagonists: enzyme-based qHTS assay (AID 1347397); settings: Potency: AChE enzyme activity inhibition; outcome: AChE enzyme activity inhibition; series mostly up to 115 µM; further: nearly all actives have a fitted effect of over 55% in size
Summary of the method: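 rhAChE 50 mU/mL (dispensed) + cpd or DMSO, 30 min RT; add DTNB/acetylthiocholine cocktail, 10 min RT; colorimetric thiocholine readout. qHTS, 1536-well format.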

[3] = biological target: Acetylcholinesterase (Homo sapiens) (UniProt P22303); experiment: Acetylcholinesterase (AChE) small molecule antagonists: fluorescence cell-based qHTS assay (AID 1347398); settings: SH-SY5Y cells; Potency: AChE activity; outcome: AChE activity; series mostly up to 115 µM; further: nearly all actives have a fitted effect of over 50% in size
Summary of the method: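 Read-out is Thiolite Green fluorescence at Ex/Em = 490/520 nm, formed by reaction with thiocholine released when cellular AChE in SH-SY5Y cells hydrolyzes acetylthiocholine. Compounds were preincubated 30 min at 37 C before substrate.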

[4] = biological target: Acetylcholinesterase (Homo sapiens) (UniProt P22303); experiment: Acetylcholinesterase (AChE) small molecule antagonists: enzyme-based qHTS assay with human liver microsomes (AID 1347399); settings: Potency: qHTS inhibition; outcome: qHTS inhibition; series mostly up to 115 µM; further: nearly all actives have a fitted effect of over 60% in size
Summary of the method: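 Recombinant human AChE (50 mU/mL in the enzyme mix) and human liver microsomes (0.25 mg/mL final) were preincubated with compound and NADPH (0.25 mg/mL final) for 30 min at 37 C. Acetylthiocholine/DTNB was then added; thiocholine was read colorimetrically after 10 min at room temperature.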
On the % scale 0 is the no-effect control and ±100 the full control effect.

COc1cc(OC)cc(OC)c1
inactive: Potency [1] | Potency [2] | Potency [3] | Potency [4]

CO[Si](OC)(c1ccccc1)c1ccccc1
inactive: Potency [1] | Potency [2] | Potency [3] | Potency [4]

CC[C@@]1(O)C(=O)OCc2c1cc1n(c2=O)Cc2c-1nc1ccccc1c2/C=N/OC(C)(C)C
inactive: Potency [1] | Potency [2] | Potency [3] | Potency [4]

COc1ccc(Cl)cc1C
inactive: Potency [1] | Potency [2] | Potency [3] | Potency [4]

C=C(C)[C@@H]1CCC2=CCC[C@@H](C)[C@]2(C)C1
inactive: Potency [1] | Potency [2] | Potency [3] | Potency [4]

CCCCc1ccc2c(n1)[C@@H](c1ccc(OC)cc1C[C@H](C)C(=O)O)[C@H](C(=O)O)[C@H]2c1ccc2c(c1)OCO2
inactive: Potency [1] | Potency [2] | Potency [3] | Potency [4]

CC(=O)Oc1cc2c(s1)CCN(C(C(=O)C1CC1)c1ccccc1F)C2 (centres undefined)
inactive: Potency [1] | Potency [2] | Potency [3] | Potency [4]

CC(C)CCCC(C)CCO (centres undefined)
inactive: Potency [1] | Potency [2] | Potency [3] | Potency [4]

O=C1CCCN1CCO
inactive: Potency [1] | Potency [2] | Potency [3] | Potency [4]

CC(C)CCCC(C)(C)O
inactive: Potency [1] | Potency [2] | Potency [3] | Potency [4]

CC(C)(C)c1ccc(-c2ccc(C(C)(C)C)cc2)cc1
inactive: Potency [1] | Potency [2] | Potency [3] | Potency [4]

CCCCOCCOC(=O)c1cccnc1
inactive: Potency [1] | Potency [2] | Potency [3] | Potency [4]

COC(C)(C)CC(C)=O
inactive: Potency [1] | Potency [2] | Potency [3] | Potency [4]

O=S(=O)(O)c1cc(O)c2ccc(Nc3ccccc3)cc2c1
inactive: Potency [1] | Potency [2] | Potency [3] | Potency [4]

CC1=CP(=O)(c2ccccc2)CC1 (centres undefined)
inactive: Potency [1] | Potency [2] | Potency [3] | Potency [4]

OCCN1CCOCC1
inactive: Potency [1] | Potency [2] | Potency [3] | Potency [4]

O=C(OCCN1CCOCC1)c1cccnc1Nc1cccc(C(F)(F)F)c1
inactive: Potency [1] | Potency [2] | Potency [3] | Potency [4]

COc1ccc(C2C(=O)c3ccccc3C2=O)cc1
inactive: Potency [1] | Potency [2] | Potency [3] | Potency [4]

Cc1ccc(C(N)=O)cc1N
inactive: Potency [1] | Potency [2] | Potency [3] | Potency [4]

O=S(=O)(O)c1ccc2c(N=Nc3ccc(S(=O)(=O)O)c4ccccc34)c(O)c(S(=O)(=O)O)cc2c1
inactive: activity, negative = inhibition [1] -0.661% [at 10.5 µM] | activity change, negative = inhibition [2] 1.09% [at 10.5 µM] | activity change, negative = inhibition [3] 5.15% [at 10.5 µM] | activity change, negative = inhibition [4] 1.78% [at 10.5 µM]

C[C@H](CCC(=O)NCC(=O)O)[C@H]1CC[C@H]2[C@@H]3[C@H](O)C[C@@H]4C[C@H](O)CC[C@]4(C)[C@H]3C[C@H](O)[C@]12C
inactive: Potency [1] | Potency [2] | Potency [3] | Potency [4]

CCOC(=O)OC(=O)OCC
inactive: Potency [1] | Potency [2] | Potency [3] | Potency [4]

CC(C(=O)O)c1ccc2c(c1)[nH]c1ccc(Cl)cc12 (centres undefined)
inactive: Potency [1] | Potency [2] | Potency [3] | Potency [4]

CCCCCCCCN1CCCC1=O
inactive: Potency [1] | Potency [2] | Potency [3] | Potency [4]

Cc1cccn2c(=O)c(-c3nnn[nH]3)cnc12
inactive: activity, negative = inhibition [1] -0.311% [at 23.6 µM] | activity change, negative = inhibition [2] -2.02% [at 23.6 µM] | activity change, negative = inhibition [3] -17.5% [at 23.8 µM] | activity change, negative = inhibition [4] -5.01% [at 23.6 µM]

CC1OC(=O)C(C)OC1=O (centres undefined)
inactive: Potency [1] | Potency [2] | Potency [3] | Potency [4]

Cc1cc(-n2nc3ccc(Cl)cc3n2)c(O)c(C(C)(C)C)c1
inactive: Potency [1] | Potency [2] | Potency [3] | Potency [4]

CCC(C)c1ccccc1 (centres undefined)
inactive: Potency [1] | Potency [2] | Potency [3] | Potency [4]

CCCCCCCCCCCCCC(=O)OCC(O)CO (centres undefined)
inactive: Potency [1] | Potency [2] | Potency [3] | Potency [4]

CC1=C(CC=O)C(C)(C)CCC1
inactive: Potency [1] | Potency [2] | Potency [3] | Potency [4]

CC1(C)[C@@H](O)CC[C@]2(C)[C@H]3C(=O)C=C4[C@@H]5C[C@@](C)(C(=O)O)CC[C@]5(C)CC[C@@]4(C)[C@]3(C)CC[C@@H]12
inactive: Potency [1] | Potency [2] | Potency [3] | Potency [4]

CC(=O)c1cccc([N+](=O)[O-])c1
inactive: Potency [1] | Potency [2] | Potency [3] | Potency [4]

C[C@@]12CCC[C@H]1[C@@H]1CC[C@H]3C[C@@H](O)CC[C@]3(C)[C@H]1CC2
inactive: Potency [1] | Potency [2] | Potency [3] | Potency [4]

O=C(Cn1ccnc1[N+](=O)[O-])NCCO
inactive: Potency [1] | Potency [2] | Potency [3] | Potency [4]

N[C@H](C(=O)O)[C@@H](O)c1ccc(O)c(O)c1
inactive: Potency [1] | Potency [2] | Potency [3] | Potency [4]

O=C1CC2(CCCC2)CC(=O)N1
inactive: Potency [1] | Potency [2] | Potency [3] | Potency [4]

c1ccc(-c2nc[nH]c2-c2ccccc2)cc1
inactive: Potency [1] | Potency [2] | Potency [3] | Potency [4]

CCOC(=O)[C@@](C)(N)Cc1ccc(O)c(O)c1
inactive: Potency [1] | Potency [2] | Potency [3] | Potency [4]

FC1(F)C(F)(F)C(F)(F)C2(F)C(F)(F)C(F)(F)C(F)(F)C(F)(F)C2(F)C1(F)F (centres undefined)
inactive: Potency [1] | Potency [2] | Potency [3] | Potency [4]

COc1ccc(OC)c(Cl)c1
inactive: Potency [1] | Potency [2] | Potency [3] | Potency [4]

C=CCN(CC=C)CC=C
inactive: Potency [1] | Potency [2] | Potency [3] | Potency [4]
